Only some compounds are listed: those with a hit (about 2.4% of all), similar ones and a draw of the others.
POLB inh: blocks human DNA polymerase beta activity | P06746 | Pol beta primer extension/strand displacement, fluorescence kinetic | Potency, µM (highest dose often 114 µM), actives largely listed as inhibitors | 340,000 tested, 1.3% active
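Human Pol beta at 10 nM; strand-displacement substrate 50 nM final. Compound exposure 15 min at room temperature before start, reaction 10 min at room temperature.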
Pol iota inh: DNA polymerase iota (human) inhibition. AID 588590. Pol iota fluorescent replication assay, 10 min. Potency, µM (series often up to 115 µM), actives largely listed as inhibitors. 390,000 tested, 1% active
Target sequence (Q9UNA4 whole entry, looked up): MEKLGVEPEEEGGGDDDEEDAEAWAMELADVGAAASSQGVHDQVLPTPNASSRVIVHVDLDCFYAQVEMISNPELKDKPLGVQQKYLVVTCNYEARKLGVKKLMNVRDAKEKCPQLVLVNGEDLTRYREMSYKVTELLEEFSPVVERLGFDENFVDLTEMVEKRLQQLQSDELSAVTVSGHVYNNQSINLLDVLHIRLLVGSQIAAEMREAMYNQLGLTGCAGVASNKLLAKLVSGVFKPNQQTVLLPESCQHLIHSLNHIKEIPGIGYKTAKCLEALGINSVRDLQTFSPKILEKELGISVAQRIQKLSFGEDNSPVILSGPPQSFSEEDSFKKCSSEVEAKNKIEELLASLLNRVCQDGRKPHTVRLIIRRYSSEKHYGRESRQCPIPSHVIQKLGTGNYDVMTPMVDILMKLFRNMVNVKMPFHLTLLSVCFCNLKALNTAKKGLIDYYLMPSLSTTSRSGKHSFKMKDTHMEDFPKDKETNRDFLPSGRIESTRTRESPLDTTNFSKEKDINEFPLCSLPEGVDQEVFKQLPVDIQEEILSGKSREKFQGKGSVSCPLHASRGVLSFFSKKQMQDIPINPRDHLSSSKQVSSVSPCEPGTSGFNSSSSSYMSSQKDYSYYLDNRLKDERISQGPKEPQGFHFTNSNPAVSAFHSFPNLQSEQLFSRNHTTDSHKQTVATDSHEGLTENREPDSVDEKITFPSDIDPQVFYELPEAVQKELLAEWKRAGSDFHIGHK
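Fluorescent replication assay read twice, at 0 min and 10 min after adding 50 nM (final) substrate. Enzyme (10 nM) and compounds were first incubated 15 min at room temperature; enzyme-free buffer wells were negative controls.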
FEN1 inh: inhibitors of human flap endonuclease 1; P39748; Recombinant FEN1 flap cleavage, fluorescence, 15 min; Potency, µM (series often up to 114 µM), hits mostly inhibitors; 390,000 tested, 0.35% active; note: nearly all actives have a fitted effect of over 65% in size
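FEN1 at 10 nM preincubated with compounds 15 min at room temperature, then flap DNA substrate added at 50 nM final. Signal read at 0 and 15 min; concentration-response fitted with four-parameter Hill equation.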
TDP1 inh: inhibitors of human tyrosyl-DNA phosphodiesterase TDP1; Q9NUW8; recombinant TDP1, AlphaScreen DNA substrate cleavage; Potency, µM (top dose mostly 130 µM), hits mostly inhibitors; 350,000 tested, 0.28% active; AID 485290; note: nearly all actives have a fitted effect of over 40% in size
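Recombinant human Tdp1 (E. coli-expressed, 1 nM final) preincubated with compounds 15 min at room temperature, then 5'-biotin/3'-phosphotyrosine-FITC DNA substrate (15 nM final) added for 5 min. AlphaScreen beads (10 ug/ml final) added 10 min; cleavage lowers signal.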
POLK inh: blocks human DNA polymerase kappa activity; Q9UBT6; purified Pol kappa, fluorescent DNA synthesis assay, 10 min; Potency, µM (top dose mostly 107 µM), actives largely listed as inhibitors; 400,000 tested, 0.53% active; AID 588579
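50 nM final substrate added after 15 min RT preincubation of 10 nM Pol kappa with compound; fluorescence read at 0 and 10 min.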
POLH inh: inhibitors of human DNA polymerase eta | recombinant Pol eta, fluorescent DNA replication assay | 390,000 tested, 1.2% active | Q9Y253 | Potency, µM (series often up to 114 µM), usual class: inhibitors
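Pol eta (10 nM) was preincubated with compounds for 15 min at room temperature, after which fluorescent replication substrate (50 nM final) was added to start the reaction. Fluorescence was read kinetically at 0 and 10 min.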
Of the large screens only hits and unclear results are named; the others gave an inactive call. Calls come from the whole dose curve; as a rule, active = well fitted curve in the direction sought with a large enough effect; inconclusive = small, poorly fitted or top-dose-only effect, or another doubt; inactive = no such curve, though single readings can be large; an effect the other way counts as inactive or inconclusive.

COC(=O)c1c(-c2ccc(SC)cc2)sc2ccccc12	TDP1 inh inconclusive (no result: POLB inh)
O=C(CCc1ccc(O)c(O)c1)N/N=C/c1ccc2c(c1)OCO2	POLB inh 71µM, Pol iota inh 79µM, POLK inh inconclusive
COc1ccc(NC(=O)Cn2c(=O)n(CCCCCC(=O)NCc3ccc4c(c3)OCO4)c(=O)c3sccc32)cc1Cl	FEN1 inh 89.1µM
O=C1N/C(=C/c2cccn2-c2ccccc2)C(=O)N1Cc1ccccc1F	none
O=C(COc1ccccc1/C=C1\SC(=O)NC1=O)Nc1ccccc1	Pol iota inh inconclusive, POLH inh 18µM
CC(C)C(NC(=O)/C(=C/c1ccco1)NC(=O)c1ccc(Br)o1)C(=O)O (configuration not stated)	POLB inh 39.8µM, Pol iota inh inconclusive, POLK inh inconclusive, POLH inh 20µM (no result: TDP1 inh)
O=C(/C=C/c1ccccc1Cl)c1ccccc(=O)c1O	POLB inh 45µM, Pol iota inh 28µM, POLH inh inconclusive
O=C(CSc1ccccc1Cl)NC1CCCc2ccccc21 (configuration not stated)	POLB inh 12.6µM
CC(C)(C)OC(=O)Cc1nnc(C(C(=O)OCc2ccccc2)c2ccccc2)s1 (configuration not stated)	none (no result: POLB inh, Pol iota inh, FEN1 inh, POLK inh, POLH inh)
Cn1c2ccccc2c(=O)c2cc(C#CC3=CCCCC3)ccc21	Pol iota inh 3.98µM, POLK inh inconclusive, POLH inh 44.7µM (no result: POLB inh)
Cc1ccc(NC(=O)c2ccc([N+](=O)[O-])o2)c(C)c1	none
COc1ccc(-c2nnc3n2N=C(c2cc(OC)ccc2OC)CS3)cc1	none (no result: POLB inh, Pol iota inh, FEN1 inh, POLK inh, POLH inh)
O=C(O)c1ccc(COc2ccccc2/C=C2\NC(=O)N(Cc3ccccc3)C2=O)cc1	FEN1 inh inconclusive
COC(=O)CCC(=O)OC1(C)C(=O)C2=CN(CC3CC3)C(c3ccc(OC)cc3)=CC2=C(Br)C1=O (configuration not stated)	Pol iota inh inconclusive, POLH inh 79.4µM
COc1ccc2c(c1)Oc1ncn(CCN3CCOCC3)c(=N)c1C2c1ccc(OC)c(OC)c1 (configuration not stated)	none (no result: POLB inh, Pol iota inh, FEN1 inh, POLK inh, POLH inh)
O=C(CSc1ccc(-c2nc3ccccc3[nH]2)cn1)Nc1ccc2c(c1)OCCO2	POLB inh 18µM, Pol iota inh inconclusive
CC1(C)CC[C@]2(C(=O)O)C(O)C[C@@]3(C)C(=CCC4[C@@]5(C)CCC(O)C(C)(C)C5CC[C@@]43C)C2C1 (some centres not stated)	none (no result: POLB inh, Pol iota inh, FEN1 inh, POLH inh)
O=C(C[n+]1ccccc1)c1cccc([N+](=O)[O-])c1	none (no result: POLB inh, TDP1 inh, POLH inh)
C[N+]1(C)CCC(=C2c3ccccc3CC(=O)c3sccc32)CC1	POLB inh 7.9µM, Pol iota inh 16µM
Cn1c(/C=C/c2ccccc2[N+](=O)[O-])nc2ccccc2c1=O	TDP1 inh 5µM
CC(=O)Nc1ccc(S(=O)(=O)Nc2nc3ccccc3nc2Nc2ccc(N)cc2)cc1	Pol iota inh inconclusive (no result: TDP1 inh)
CS/C(=N\S(=O)(=O)c1cccs1)NC(=O)CSc1nc2ccccc2s1	POLB inh inconclusive, Pol iota inh inconclusive, FEN1 inh inconclusive, POLH inh 50µM
Cc1cc(SCC(=O)NC(=O)NCc2ccco2)nc2c(C)cccc12	POLB inh 16µM, Pol iota inh inconclusive
O=C(Nc1ccccc1)N1CC[C@@]2(CCCN(C(=O)c3csnn3)C2)C1	none (no result: POLB inh, Pol iota inh, FEN1 inh, TDP1 inh, POLH inh)
Cc1cc(C)c2nccc(/C=C/c3ccc(N(C)C)cc3)c2c1	none (no result: POLB inh, TDP1 inh, POLH inh)
COc1ccc([C@H]2CC(=O)C=C(c3ccc(SC)cc3)C2)cc1	Pol iota inh 89.1µM (no result: POLB inh)

From PubChem BioAssay
